Targets with a hit are over-represented here; the source holds about 8,800 in all. About 0.5% of all pairs of compound and target were hits. Unmarked numbers belong to inactive results.
Tests used:
Assay in all cases: log2 fold change, soluble protein after heating vs DMSO (PISA); higher = thermal stabilisation; K562 lysate, 10 uM; active = over 0.2 and 3.5 SD of the protein, either way, in both replicates (recomputed)
nilotinib = compound: Cc1cn(-c2cc(NC(=O)c3ccc(C)c(Nc4nccc(-c5cccnc5)n4)c3)cc(C(F)(F)F)c2)cn1 [nilotinib]
Procedure, shortened: (§1)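 Soluble protein was defined as the supernatant remaining after 21,000xg for 90 min, following pooling of heated aliquots and adjustment to 0.5% NP-40 at 4°C. Before that, crude K562 extract at 1 mg/mL protein in PBS pH 7.4 with 1 mM MgCl2 was treated with 10 μM compound for 30 min and heated for 3 min across 48°C-58°C. Quantification used TMTpro 16plex LC-MS/MS with channel sums equalised, and values are log-two fold changes in thermal stability relative to solvent controls from duplicates.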

[1] = compound: Cc1nc(Nc2n[nH]c3c2CN(C(=O)N[C@H](CN(C)C)c2ccccc2)C3(C)C)c2sccc2n1
Procedure, shortened: as §1

dasatinib = compound: Cc1nc(Nc2ncc(C(=O)Nc3c(C)cccc3Cl)s2)cc(N2CCN(CCO)CC2)n1 [dasatinib]
Procedure, shortened: as §1

[2] = compound: Cc1ncc(-c2ccnc(Nc3ccc(S(C)(=O)=O)cc3)n2)n1C(C)C
Procedure, shortened: as §1

[3] = compound: Cn1cc(-c2ccc3c(c2)CCN3C(=O)Cc2cccc(C(F)(F)F)c2)c2c(N)ncnc21
Procedure, shortened: as §1

quisinostat = compound: Cn1cc(CNCC2CCN(c3ncc(C(=O)NO)cn3)CC2)c2ccccc21 [quisinostat]
Procedure, shortened: as §1

tipifarnib = compound: Cn1cncc1[C@@](N)(c1ccc(Cl)cc1)c1ccc2c(c1)c(-c1cccc(Cl)c1)cc(=O)n2C [tipifarnib]
Procedure, shortened: as §1

[4] = compound: NC(=O)Nc1cc(-c2cccc(F)c2)sc1C(=O)N[C@H]1CCCNC1
Procedure, shortened: as §1

[5] = compound: NC(=O)c1cnc(N[C@@H]2CCCC[C@@H]2N)nc1Nc1cccc(-n2nccn2)c1
Procedure, shortened: as §1

[6] = compound: NC1(c2ccc(-c3nc4ccn5c(=O)[nH]nc5c4cc3-c3ccccc3)cc2)CCC1
Procedure, shortened: as §1

[7] = compound: NCC(=O)Nc1ccc(-n2nc(C(F)(F)F)cc2-c2ccc3c(ccc4ccccc43)c2)cc1
Procedure, shortened: as §1

vorinostat = compound: O=C(CCCCCCC(=O)Nc1ccccc1)NO [vorinostat]
Procedure, shortened: as §1

silmitasertib = compound: O=C(O)c1ccc2c(c1)nc(Nc1cccc(Cl)c1)c1ccncc12 [silmitasertib]
Procedure, shortened: as §1

[8] = compound: O=C1NC(=O)C(c2cnc3ccccn23)=C1c1cn2c3c(cc(F)cc13)CN(C(=O)N1CCCCC1)CC2
Procedure, shortened: as §1

entospletinib = compound: c1cn2cc(-c3ccc4cn[nH]c4c3)nc(Nc3ccc(N4CCOCC4)cc3)c2n1 [entospletinib]
Procedure, shortened: as §1

Sequence of UniProt O95260 (O95260 whole entry, looked up): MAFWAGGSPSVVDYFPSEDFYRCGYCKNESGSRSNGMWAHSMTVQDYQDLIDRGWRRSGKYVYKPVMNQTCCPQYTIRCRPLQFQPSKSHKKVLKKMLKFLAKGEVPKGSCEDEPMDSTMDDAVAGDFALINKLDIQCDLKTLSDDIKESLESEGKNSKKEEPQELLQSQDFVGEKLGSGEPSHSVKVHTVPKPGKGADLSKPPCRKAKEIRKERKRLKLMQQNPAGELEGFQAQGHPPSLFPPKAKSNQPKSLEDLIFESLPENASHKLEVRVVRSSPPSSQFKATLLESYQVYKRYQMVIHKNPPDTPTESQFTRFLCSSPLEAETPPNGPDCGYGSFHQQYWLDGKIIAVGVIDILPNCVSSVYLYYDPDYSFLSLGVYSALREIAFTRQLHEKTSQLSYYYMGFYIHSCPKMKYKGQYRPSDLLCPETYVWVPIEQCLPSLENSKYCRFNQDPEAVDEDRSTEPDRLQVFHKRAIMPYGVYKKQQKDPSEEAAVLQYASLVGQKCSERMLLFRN
Sequence of UniProt Q12873 (Q12873 whole entry, looked up): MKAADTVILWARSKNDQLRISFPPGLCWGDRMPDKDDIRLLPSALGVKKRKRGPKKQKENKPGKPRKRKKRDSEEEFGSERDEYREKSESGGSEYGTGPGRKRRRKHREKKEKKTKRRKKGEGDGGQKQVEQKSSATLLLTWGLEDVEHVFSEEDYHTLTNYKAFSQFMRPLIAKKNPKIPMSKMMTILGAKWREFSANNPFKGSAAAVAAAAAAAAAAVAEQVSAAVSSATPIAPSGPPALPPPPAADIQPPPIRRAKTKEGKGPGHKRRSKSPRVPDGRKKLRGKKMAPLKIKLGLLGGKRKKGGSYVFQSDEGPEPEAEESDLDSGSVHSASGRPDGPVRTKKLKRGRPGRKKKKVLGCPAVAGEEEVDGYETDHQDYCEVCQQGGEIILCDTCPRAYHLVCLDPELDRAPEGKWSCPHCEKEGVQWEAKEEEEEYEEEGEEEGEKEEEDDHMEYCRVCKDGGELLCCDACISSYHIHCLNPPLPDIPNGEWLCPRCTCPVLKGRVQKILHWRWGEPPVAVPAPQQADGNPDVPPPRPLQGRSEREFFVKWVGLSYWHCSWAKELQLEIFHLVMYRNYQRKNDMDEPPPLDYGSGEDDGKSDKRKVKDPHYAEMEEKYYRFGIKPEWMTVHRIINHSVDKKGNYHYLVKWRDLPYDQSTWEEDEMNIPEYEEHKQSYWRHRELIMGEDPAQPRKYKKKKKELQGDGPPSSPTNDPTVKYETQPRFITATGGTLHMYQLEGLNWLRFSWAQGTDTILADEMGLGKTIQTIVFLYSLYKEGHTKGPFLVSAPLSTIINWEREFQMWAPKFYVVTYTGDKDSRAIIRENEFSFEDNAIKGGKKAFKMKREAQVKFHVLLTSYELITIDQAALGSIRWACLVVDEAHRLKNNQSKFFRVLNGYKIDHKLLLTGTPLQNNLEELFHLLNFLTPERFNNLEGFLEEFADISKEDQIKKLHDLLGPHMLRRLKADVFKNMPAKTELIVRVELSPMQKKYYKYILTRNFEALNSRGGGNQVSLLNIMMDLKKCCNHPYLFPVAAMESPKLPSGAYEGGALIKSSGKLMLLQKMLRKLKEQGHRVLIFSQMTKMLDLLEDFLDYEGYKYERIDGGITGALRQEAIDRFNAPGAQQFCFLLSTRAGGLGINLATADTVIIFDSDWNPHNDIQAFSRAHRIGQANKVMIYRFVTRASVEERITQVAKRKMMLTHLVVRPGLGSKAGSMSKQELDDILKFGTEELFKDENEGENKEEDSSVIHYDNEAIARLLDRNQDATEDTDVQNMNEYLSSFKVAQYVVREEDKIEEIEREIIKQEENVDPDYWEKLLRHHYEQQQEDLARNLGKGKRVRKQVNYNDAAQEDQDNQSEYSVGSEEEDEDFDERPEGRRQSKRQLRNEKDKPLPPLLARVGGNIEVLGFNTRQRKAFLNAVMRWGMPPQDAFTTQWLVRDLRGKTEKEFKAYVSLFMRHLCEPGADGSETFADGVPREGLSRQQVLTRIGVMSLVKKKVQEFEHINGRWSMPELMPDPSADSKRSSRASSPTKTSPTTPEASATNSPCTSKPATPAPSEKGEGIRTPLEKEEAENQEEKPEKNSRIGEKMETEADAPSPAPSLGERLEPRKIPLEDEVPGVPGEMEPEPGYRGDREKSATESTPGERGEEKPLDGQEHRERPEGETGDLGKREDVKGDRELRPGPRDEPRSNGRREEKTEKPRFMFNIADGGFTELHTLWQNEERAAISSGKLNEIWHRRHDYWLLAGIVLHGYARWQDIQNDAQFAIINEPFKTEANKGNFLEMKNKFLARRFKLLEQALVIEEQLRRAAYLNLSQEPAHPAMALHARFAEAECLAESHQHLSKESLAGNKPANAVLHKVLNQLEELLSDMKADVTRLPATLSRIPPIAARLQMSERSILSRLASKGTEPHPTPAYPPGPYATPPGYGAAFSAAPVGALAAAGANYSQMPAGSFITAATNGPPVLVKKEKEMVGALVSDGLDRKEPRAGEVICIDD
Sequence of UniProt Q1RMZ1 (Q1RMZ1 whole entry, looked up): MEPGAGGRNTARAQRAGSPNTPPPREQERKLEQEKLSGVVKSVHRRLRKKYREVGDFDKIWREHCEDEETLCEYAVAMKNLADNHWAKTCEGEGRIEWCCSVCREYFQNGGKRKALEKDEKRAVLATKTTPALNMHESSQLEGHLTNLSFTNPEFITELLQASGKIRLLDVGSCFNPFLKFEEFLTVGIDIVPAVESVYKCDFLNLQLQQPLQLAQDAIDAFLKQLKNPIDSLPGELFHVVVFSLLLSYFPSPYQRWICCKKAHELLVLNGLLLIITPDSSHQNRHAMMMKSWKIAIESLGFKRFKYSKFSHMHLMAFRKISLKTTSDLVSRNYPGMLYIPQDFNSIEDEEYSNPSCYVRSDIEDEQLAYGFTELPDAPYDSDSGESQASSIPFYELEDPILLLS
Sequence of UniProt Q96NL8 (Q96NL8 whole entry, looked up): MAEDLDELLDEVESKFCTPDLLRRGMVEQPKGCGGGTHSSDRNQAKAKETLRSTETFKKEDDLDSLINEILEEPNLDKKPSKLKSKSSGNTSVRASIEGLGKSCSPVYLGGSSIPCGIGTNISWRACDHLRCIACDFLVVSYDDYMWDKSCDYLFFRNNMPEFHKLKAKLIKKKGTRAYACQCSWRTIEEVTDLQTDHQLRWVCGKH
Sequence of UniProt Q5U623 (Q5U623 whole entry, looked up): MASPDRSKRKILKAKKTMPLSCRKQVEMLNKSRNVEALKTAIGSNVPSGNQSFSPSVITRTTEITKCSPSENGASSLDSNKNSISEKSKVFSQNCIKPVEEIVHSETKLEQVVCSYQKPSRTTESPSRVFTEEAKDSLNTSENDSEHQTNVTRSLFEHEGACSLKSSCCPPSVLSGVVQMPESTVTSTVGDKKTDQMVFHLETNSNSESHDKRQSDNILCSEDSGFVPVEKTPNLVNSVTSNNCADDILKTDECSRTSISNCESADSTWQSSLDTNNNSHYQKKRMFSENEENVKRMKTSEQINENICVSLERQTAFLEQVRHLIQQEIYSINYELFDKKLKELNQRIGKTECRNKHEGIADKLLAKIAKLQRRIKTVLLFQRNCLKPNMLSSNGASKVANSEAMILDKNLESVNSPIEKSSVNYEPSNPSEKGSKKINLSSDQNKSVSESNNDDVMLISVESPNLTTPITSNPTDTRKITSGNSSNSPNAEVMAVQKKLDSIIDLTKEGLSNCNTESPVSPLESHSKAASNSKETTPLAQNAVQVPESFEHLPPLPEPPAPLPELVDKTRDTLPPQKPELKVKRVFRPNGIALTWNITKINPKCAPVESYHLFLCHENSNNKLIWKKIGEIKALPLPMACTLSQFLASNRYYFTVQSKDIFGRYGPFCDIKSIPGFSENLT
Sequence of UniProt Q96B23 (Q96B23 whole entry, looked up): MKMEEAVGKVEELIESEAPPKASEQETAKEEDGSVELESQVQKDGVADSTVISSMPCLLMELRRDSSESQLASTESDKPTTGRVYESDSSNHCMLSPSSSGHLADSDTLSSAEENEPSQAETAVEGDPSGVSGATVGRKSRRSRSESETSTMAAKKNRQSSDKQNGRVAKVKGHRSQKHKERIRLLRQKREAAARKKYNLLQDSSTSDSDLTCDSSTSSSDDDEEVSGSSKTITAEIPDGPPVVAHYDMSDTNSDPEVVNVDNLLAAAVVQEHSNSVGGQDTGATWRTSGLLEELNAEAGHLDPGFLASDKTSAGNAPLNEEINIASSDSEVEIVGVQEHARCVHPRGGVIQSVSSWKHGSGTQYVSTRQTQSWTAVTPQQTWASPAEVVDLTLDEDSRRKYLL
Sequence of UniProt Q5T9A4 (Q5T9A4 whole entry, looked up): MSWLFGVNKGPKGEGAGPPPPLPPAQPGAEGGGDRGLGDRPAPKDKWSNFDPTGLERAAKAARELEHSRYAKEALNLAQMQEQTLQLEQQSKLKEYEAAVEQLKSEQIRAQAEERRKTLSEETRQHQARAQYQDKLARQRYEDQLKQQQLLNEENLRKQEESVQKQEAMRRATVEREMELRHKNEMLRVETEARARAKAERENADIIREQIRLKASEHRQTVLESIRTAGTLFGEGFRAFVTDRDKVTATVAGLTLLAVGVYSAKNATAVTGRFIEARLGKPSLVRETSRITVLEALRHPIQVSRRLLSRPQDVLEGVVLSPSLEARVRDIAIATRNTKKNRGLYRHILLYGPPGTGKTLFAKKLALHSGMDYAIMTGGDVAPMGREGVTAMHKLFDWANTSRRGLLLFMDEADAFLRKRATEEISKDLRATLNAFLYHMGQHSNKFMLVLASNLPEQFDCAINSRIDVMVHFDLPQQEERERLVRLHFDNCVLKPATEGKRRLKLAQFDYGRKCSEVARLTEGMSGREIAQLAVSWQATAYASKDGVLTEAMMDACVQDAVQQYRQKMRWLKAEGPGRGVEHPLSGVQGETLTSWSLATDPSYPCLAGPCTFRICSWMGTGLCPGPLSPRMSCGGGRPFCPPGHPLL
Sequence of UniProt A8MTT3 (A8MTT3 whole entry, looked up): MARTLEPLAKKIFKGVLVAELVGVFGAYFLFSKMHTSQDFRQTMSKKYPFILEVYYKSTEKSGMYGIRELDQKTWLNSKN

Target	log2 fold change (nilotinib)	log2 fold change [1]	log2 fold change (dasatinib)	log2 fold change [2]	log2 fold change [3]	log2 fold change (quisinostat)	log2 fold change (tipifarnib)	log2 fold change [4]	log2 fold change [5]	log2 fold change [6]	log2 fold change [7]	log2 fold change (vorinostat)	log2 fold change (silmitasertib)	log2 fold change [8]	log2 fold change (entospletinib)
ATAD3B (UniProt Q5T9A4)	-0.017	0.019	0.01	-0.026	0.046	0.018	-0.004	0.051	-0.006	0.006	-0.128	0.132	0.015	-0.057	0.012
C9orf72 (UniProt Q96LT7)	0.017	-0.063	-0.025	0.073	0.001	-0.034	-0.065	-0.03	0.015	-0.014		0.919 (active)	-0.045	-0.015	-0.129
CD80 (UniProt P33681)	0.259	-0.065	-0.015	-0.333	0.039	0.025	0.023	-0.002	0.086	-0.03	0.018	-0.028	-0.067	-0.066	-0.162
ATE1 isoform 2 (UniProt O95260)	-0.099	-0.006	0.069	-0.032	0.017	-0.014	0.025	0.034	-0.002	0.014	-0.068	-0.444 (active)	0.041	-0.01	-0.008
ATG10 (UniProt Q9H0Y0)	-0.064	0.026	0.043	-0.16	-0.068	0.015	0.125	-0.01		0.016	-0.032	-0.242 (active)	0.049	-0.023	0.034
CDC25A (UniProt P30304)	0.013	-0.01	-0.035	-0.021	0.024	0.006	0.011	0.017	0.016	0.025		-1.01 (active)	0.084	-0.172	
CENPQ (UniProt Q7L2Z9)	-0.025	0.044	0	-0.036	-0.015	0.07	-0.076	0.047	0.164	-0.107	-0.016	0.061	-0.014	0.028	0.047
CHD3 isoform 3 (UniProt Q12873)	0.036	-0.004	-0.033	-0.047	0.032	0.005	0.014	0.029	-0.002	0.008	0.022	-0.316 (active)	0.032	-0.004	0.002
CAMK2G isoform 8 (UniProt Q13555)	-0.007	0.518 (active)	-0.034	0.039	-0.062	-0.125	-0.005	0.219	0.019	-0.125	-0.044	-0.208	0.087	0.084	0.004
CELF1 isoform 4 (UniProt Q92879)	-0.022	0.042	-0.025	0	0	0.021	-0.013	0.037	0.033	0.067	0.065	-0.347 (active)	0.019	0.022	0.013
C18orf25 isoform 2 (UniProt Q96B23)	-0.026	-0.115	-0.025	-0.291	-0.056		0.076		0.01	-0.071	-0.014	-0.034	-0.067		0.038
CDK5RAP1 (UniProt Q96SZ6)	-0.007	0.002	0.037	0.019	0.011	0.049	-0.002	-0.004		-0.013	0.011	0.036	-0.07	0.016	0.029
BUD13 (UniProt Q9BRD0)	-0.036	0.111	-0.094	0	0.019	-0.044	0.028	-0.014		-0.019		0.136	0.054	0.036	-0.046
C15orf39 (UniProt Q6ZRI6)	0.074	-0.006	-0.059	0.019	0.034	-0.017	-0.015	0.053		0.184		-0.513 (active)	0.008	-0.025	-0.147
CEBPZOS (UniProt A8MTT3)	0.069	-0.01	0.053	0.024	0.044	0.02	-0.017	-0.039	-0.004	-0.008	-0.113	0.082	-0.004	-0.025	-0.037
CARHSP1 (UniProt H3BNU9)	-0.196	0.149		0.238			0.108		-0.059						
CEP295 isoform 3 (UniProt Q9C0D2)	0.016	0.046		0.006		0.017	0.062	-0.038	0.14	0.046		-0.004	0.076	-0.076	0.087
CDC14A isoform 2 (UniProt Q9UNH5)	-0.076	0.07		-0.001		-0.174	-0.019	0.083	0.101					-0.11	
C8orf37 (UniProt Q96NL8)			0.083		0.056	0.004		-0.01	0.298	0.029	0.206	0.084	0.044	0.008	-0.035
BTK isoform 2 (UniProt Q06187)	0.016	-0.002		0.015	-0.005	-0.05	-0.021	0.294 (active)	0.032	-0.049	0.439 (active)	-0.322 (active)	0.066	0.012	0.3
CDKL5 (UniProt O76039)			-0.095		0.188	-0.283		-0.002	0.069		0.037			0.011	0.017
ATF7IP2 (UniProt Q5U623)	-0.003	0.008		-0.089		-0.336 (active)	-0.064	0.001	0.036	-0.127	0.066	0.027	0.002	-0.048	
ATXN2 (UniProt F8WB05)			0.035		-0.058	-0.208		-0.025	0.025	-0.394	0.013	0.011	0.271	0.115	-0.016
BRAF (UniProt P15056)		0.011		-0.043	0.002	-0.173	-0.006	0.018	0.007		-0.001	-0.339	0.061	-0.008	0.037
BMT2 (UniProt Q1RMZ1)	0.172	-0.923 (active)		0.134			0								
